According to PubChem BioAssay (NCI):
Compounds without any hit were thinned out: in the full panel of roughly 83,000, 20% have a hit.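 Treatment: one concentration, 48 hours, 96-well format. Scoring: percent growth, with anything below 10 considered active.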 Values without a mark were called inactive. Activity calls are given as the source filed them.

Key:
Experiment in all cases: NCI-60 one-dose screen, 48 h (100 = growth as untreated, 0 = no growth, -100 = all killed)
Details in all cases: 10 µM unless noted
HCT-15 colon = tested on: HCT-15 colon
HT29 colon = tested on: HT29 colon
SNB-19 CNS = tested on: SNB-19 CNS
U251 CNS = tested on: U251 CNS
PC-3 prostate = tested on: PC-3 prostate
SK-MEL-5 melanoma = tested on: SK-MEL-5 melanoma
UACC-62 melanoma = tested on: UACC-62 melanoma
LOX IMVI melanoma = tested on: LOX IMVI melanoma
SK-MEL-28 melanoma = tested on: SK-MEL-28 melanoma
EKVX NSCLC = tested on: EKVX NSCLC
SN12C renal = tested on: SN12C renal
UO-31 renal = tested on: UO-31 renal
TK-10 renal = tested on: TK-10 renal
ACHN renal = tested on: ACHN renal
CAKI-1 renal = tested on: CAKI-1 renal
A498 renal = tested on: A498 renal
MOLT-4 leukemia = tested on: MOLT-4 leukemia
SK-MEL-2 melanoma = tested on: SK-MEL-2 melanoma
CCRF-CEM leukemia = tested on: CCRF-CEM leukemia

Question: For `O=C(Nc1ccncc1)C(=O)c1cn(S(=O)(=O)c2ccc(Cl)cc2)c2ccccc12`, which growth (HCT-15 colon) is on record?
Answer: 26.6%

Question: And the growth (HT29 colon)?
Answer: 2.91% (active)

Question: And the growth (SNB-19 CNS)?
Answer: 44.7%

Question: What about the growth (U251 CNS) of the same compound?
Answer: 31.3%

Question: And the growth (PC-3 prostate)?
Answer: 41.7%

Question: And the growth (SK-MEL-5 melanoma)?
Answer: 17.1%

Question: What about the growth (UACC-62 melanoma) of the same compound?
Answer: 30.7%

Question: And the growth (LOX IMVI melanoma)?
Answer: 42.8%

Question: And the growth (SK-MEL-28 melanoma)?
Answer: 46.4%

Question: And the growth (EKVX NSCLC)?
Answer: 53.5%

Question: What about the growth (SN12C renal) of the same compound?
Answer: 34%

Question: What about the growth (UO-31 renal) of the same compound?
Answer: 42.1%

Question: And the growth (TK-10 renal)?
Answer: 81.9%

Question: What about the growth (ACHN renal) of the same compound?
Answer: 52.8%

Question: And the growth (CAKI-1 renal)?
Answer: 44.9%

Question: And the growth (A498 renal)?
Answer: 53.6%

Question: And the growth (MOLT-4 leukemia)?
Answer: 48%

Question: `COc1ccc(-c2nc(N3CCCC3=O)sc2Br)cc1OC` was tested. Which growth (HCT-15 colon) did it give?
Answer: 89.8%

Question: What about the growth (HT29 colon) of the same compound?
Answer: 82.7%

Question: What about the growth (SNB-19 CNS) of the same compound?
Answer: 93.8%

Question: What about the growth (U251 CNS) of the same compound?
Answer: 96.7%

Question: And the growth (PC-3 prostate)?
Answer: 101%

Question: And the growth (SK-MEL-5 melanoma)?
Answer: 89.8%

Question: And the growth (UACC-62 melanoma)?
Answer: 90%

Question: And the growth (LOX IMVI melanoma)?
Answer: 100%

Question: And the growth (SK-MEL-28 melanoma)?
Answer: 102%

Question: And the growth (SK-MEL-2 melanoma)?
Answer: 86.5%

Question: And the growth (SN12C renal)?
Answer: 104%

Question: And the growth (UO-31 renal)?
Answer: 93.6%

Question: What about the growth (TK-10 renal) of the same compound?
Answer: 94.1%

Question: And the growth (ACHN renal)?
Answer: 93%

Question: And the growth (CAKI-1 renal)?
Answer: 99.4%

Question: What about the growth (A498 renal) of the same compound?
Answer: 88.3%

Question: What about the growth (CCRF-CEM leukemia) of the same compound?
Answer: 96.4%

Question: What about the growth (MOLT-4 leukemia) of the same compound?
Answer: 93.8%

Question: How did the growth (HCT-15 colon) turn out when `Fc1ccc(-c2nc(-c3nc4ncccc4[nH]3)cc3c2[nH]c2ccccc23)cc1F` was run?
Answer: 54.7%

Question: What about the growth (HT29 colon) of the same compound?
Answer: 39.1%

Question: What about the growth (SNB-19 CNS) of the same compound?
Answer: 102%

Question: What about the growth (U251 CNS) of the same compound?
Answer: 81.9%

Question: What about the growth (PC-3 prostate) of the same compound?
Answer: 73.3%

Question: And the growth (SK-MEL-5 melanoma)?
Answer: 28.3%

Question: And the growth (UACC-62 melanoma)?
Answer: 79.9%

Question: And the growth (LOX IMVI melanoma)?
Answer: 48.5%

Question: And the growth (SK-MEL-28 melanoma)?
Answer: 94%

Question: What about the growth (SK-MEL-2 melanoma) of the same compound?
Answer: 83.1%

Question: What about the growth (SN12C renal) of the same compound?
Answer: 72.5%

Question: What about the growth (UO-31 renal) of the same compound?
Answer: 41.9%

Question: What about the growth (TK-10 renal) of the same compound?
Answer: 91.7%

Question: What about the growth (ACHN renal) of the same compound?
Answer: 83%

Question: And the growth (A498 renal)?
Answer: 88.4%

Question: What about the growth (CCRF-CEM leukemia) of the same compound?
Answer: 67.2%

Question: And the growth (MOLT-4 leukemia)?
Answer: 49.8%

Question: What does the source list for `O=C(O)COc1ccc(-c2cssc2=S)cc1`?
Answer: growth (HCT-15 colon): 99.4%; growth (HT29 colon): 87.5%; growth (SNB-19 CNS): 105%; growth (U251 CNS): 98.2%; growth (PC-3 prostate): 104%; growth (SK-MEL-5 melanoma): 100%; growth (UACC-62 melanoma): 107%; growth (LOX IMVI melanoma): 96.6%; growth (SK-MEL-28 melanoma): 108%; growth (SK-MEL-2 melanoma): 90.8%; growth (SN12C renal): 103%; growth (UO-31 renal): 88.9%; growth (TK-10 renal): 93.9%; growth (ACHN renal): 103%; growth (CAKI-1 renal): 104%; growth (A498 renal): 88.2%; growth (CCRF-CEM leukemia): 90.3%; growth (MOLT-4 leukemia): 102%

Question: For `COc1cc(-c2nn(-c3cccc(NC(=O)Nc4cc(C(F)(F)F)cc(C(F)(F)F)c4)c3)cc2-c2ccncc2)ccc1Cl`, which growth (HCT-15 colon) is on record?
Answer: 2.59% (active)

Question: What about the growth (HT29 colon) of the same compound?
Answer: -41.2% (active)

Question: And the growth (SNB-19 CNS)?
Answer: 6.55% (active)

Question: What about the growth (U251 CNS) of the same compound?
Answer: -81.7% (active)

Question: What about the growth (PC-3 prostate) of the same compound?
Answer: -55.2% (active)

Question: What about the growth (SK-MEL-5 melanoma) of the same compound?
Answer: -96.1% (active)

Question: And the growth (UACC-62 melanoma)?
Answer: -55.9% (active)

Question: What about the growth (LOX IMVI melanoma) of the same compound?
Answer: -91.3% (active)

Question: And the growth (SK-MEL-28 melanoma)?
Answer: -28.9% (active)

Question: What about the growth (SK-MEL-2 melanoma) of the same compound?
Answer: -52.1% (active)

Question: And the growth (SN12C renal)?
Answer: -8.08% (active)

Question: And the growth (UO-31 renal)?
Answer: -29.2% (active)

Question: What about the growth (TK-10 renal) of the same compound?
Answer: -26.7% (active)

Question: And the growth (ACHN renal)?
Answer: 10.5%

Question: What about the growth (CAKI-1 renal) of the same compound?
Answer: 18.5%

Question: And the growth (A498 renal)?
Answer: -14.6% (active)

Question: And the growth (CCRF-CEM leukemia)?
Answer: -27.3% (active)

Question: What about the growth (MOLT-4 leukemia) of the same compound?
Answer: -24.5% (active)

Question: With `O=C(Nc1ccncc1)C(=O)c1cn(S(=O)(=O)c2ccc(Oc3ccccc3)cc2)c2ccccc12` as the compound, how does the growth (HCT-15 colon) read?
Answer: 88.6%

Question: What about the growth (HT29 colon) of the same compound?
Answer: 101%

Question: And the growth (SNB-19 CNS)?
Answer: 98.6%

Question: And the growth (U251 CNS)?
Answer: 94%

Question: What about the growth (PC-3 prostate) of the same compound?
Answer: 85.7%

Question: What about the growth (SK-MEL-5 melanoma) of the same compound?
Answer: 98.2%

Question: And the growth (UACC-62 melanoma)?
Answer: 79.1%

Question: And the growth (LOX IMVI melanoma)?
Answer: 91.3%

Question: And the growth (SK-MEL-28 melanoma)?
Answer: 110%

Question: And the growth (EKVX NSCLC)?
Answer: 42.3%

Question: What about the growth (SN12C renal) of the same compound?
Answer: 84.9%

Question: And the growth (UO-31 renal)?
Answer: 62.3%

Question: And the growth (TK-10 renal)?
Answer: 102%

Question: And the growth (ACHN renal)?
Answer: 86.3%

Question: And the growth (CAKI-1 renal)?
Answer: 57%

Question: What about the growth (A498 renal) of the same compound?
Answer: 34.7%

Question: Which growth (HCT-15 colon) does the source give for `COc1ccc(OC)c(C2OC(c3ccc4ccccc4c3O)=NN2C(C)=O)c1` (stereo not drawn) here?
Answer: 62%

Question: What about the growth (HT29 colon) of the same compound?
Answer: 61.1%

Question: What about the growth (SNB-19 CNS) of the same compound?
Answer: 81.1%

Question: And the growth (U251 CNS)?
Answer: 83.3%

Question: What about the growth (PC-3 prostate) of the same compound?
Answer: 59.3%

Question: And the growth (SK-MEL-5 melanoma)?
Answer: 58.4%

Question: What about the growth (UACC-62 melanoma) of the same compound?
Answer: 69.1%

Question: What about the growth (LOX IMVI melanoma) of the same compound?
Answer: 63.9%

Question: What about the growth (SK-MEL-28 melanoma) of the same compound?
Answer: 78.6%

Question: What about the growth (SK-MEL-2 melanoma) of the same compound?
Answer: 60.7%

Question: And the growth (SN12C renal)?
Answer: 80.6%

Question: What about the growth (UO-31 renal) of the same compound?
Answer: 63.4%

Question: What about the growth (TK-10 renal) of the same compound?
Answer: 80.7%

Question: What about the growth (ACHN renal) of the same compound?
Answer: 69.5%

Question: What about the growth (CAKI-1 renal) of the same compound?
Answer: 87.6%

Question: What about the growth (A498 renal) of the same compound?
Answer: 37.4%

Question: And the growth (CCRF-CEM leukemia)?
Answer: 69.2%

Question: What about the growth (MOLT-4 leukemia) of the same compound?
Answer: 61.8%

Question: Which growth (HCT-15 colon) does the source give for `Cc1ccc(S(=O)(=O)NCCNc2nccc(-c3c(-c4ccc(O)cc4)nc4sccn34)n2)cc1` here?
Answer: 99.1%

Question: What about the growth (HT29 colon) of the same compound?
Answer: 78.9%

Question: And the growth (SNB-19 CNS)?
Answer: 113%

Question: What about the growth (U251 CNS) of the same compound?
Answer: 104%

Question: What about the growth (PC-3 prostate) of the same compound?
Answer: 86.5%

Question: And the growth (SK-MEL-5 melanoma)?
Answer: 94.5%

Question: And the growth (UACC-62 melanoma)?
Answer: 91.4%

Question: What about the growth (LOX IMVI melanoma) of the same compound?
Answer: 95.7%

Question: What about the growth (SK-MEL-28 melanoma) of the same compound?
Answer: 114%

Question: And the growth (SK-MEL-2 melanoma)?
Answer: 114%

Question: And the growth (SN12C renal)?
Answer: 93.3%

Question: What about the growth (UO-31 renal) of the same compound?
Answer: 84%

Question: And the growth (TK-10 renal)?
Answer: 121%

Question: What about the growth (ACHN renal) of the same compound?
Answer: 93%

Question: And the growth (CAKI-1 renal)?
Answer: 98.2%

Question: What about the growth (A498 renal) of the same compound?
Answer: 104%

Question: And the growth (CCRF-CEM leukemia)?
Answer: 86.8%

Question: What about the growth (MOLT-4 leukemia) of the same compound?
Answer: 59%

Question: How did the growth (HCT-15 colon) turn out when `COc1cc(-c2nn(-c3cccc(NC(=O)Nc4ccc(Cl)c(Cl)c4)c3)cc2-c2ccncc2)ccc1Cl` was run?
Answer: 12.7%

Question: What about the growth (HT29 colon) of the same compound?
Answer: 1.12% (active)

Question: What about the growth (SNB-19 CNS) of the same compound?
Answer: 27.2%

Question: And the growth (U251 CNS)?
Answer: -6.02% (active)

Question: And the growth (PC-3 prostate)?
Answer: -17.6% (active)

Question: And the growth (SK-MEL-5 melanoma)?
Answer: -80% (active)

Question: What about the growth (UACC-62 melanoma) of the same compound?
Answer: -65.1% (active)

Question: What about the growth (LOX IMVI melanoma) of the same compound?
Answer: 1.38% (active)

Question: What about the growth (SK-MEL-28 melanoma) of the same compound?
Answer: 4.96% (active)

Question: And the growth (SK-MEL-2 melanoma)?
Answer: -44.2% (active)

Question: And the growth (SN12C renal)?
Answer: 10.6%

Question: And the growth (UO-31 renal)?
Answer: 15.9%

Question: And the growth (TK-10 renal)?
Answer: 10.9%

Question: And the growth (ACHN renal)?
Answer: 11.5%

Question: And the growth (CAKI-1 renal)?
Answer: 16.8%

Question: What about the growth (A498 renal) of the same compound?
Answer: -6.82% (active)

Question: What about the growth (CCRF-CEM leukemia) of the same compound?
Answer: -7.9% (active)

Question: And the growth (MOLT-4 leukemia)?
Answer: -11.1% (active)
